The values below come from the supplement of paper PMC9262897, “Low-cost anti-mycobacterial drug discovery using engineered E. coli” (Nature Communications, 2022).

What all share (assay): growth (OD600 after 10 h); higher = more growth (less inhibition)
In assay [1] the test system is E. coli TESEC Alr+ wild-type control. To be noted: compound 0.1 mM; raw OD600 reference: median of DMSO wells 0.241, cell-free background 0.041. As for the experimental part:
(§1)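 TESEC Mtb Alr E. coli, or the Alr+ wild-type control, in 384-well plates with Prestwick library compounds at 0.1 mM and 1% DMSO, across arabinose induction levels of 1E3 to 1E7 nM. Growth is read as OD600 after 10 h at 37 °C in triplicate biological replicates.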

The test system of assay [2] is E. coli TESEC Mtb Alr. To be noted: compound 0.1 mM. As for the experimental part: as §1
The subject of assay [3] is E. coli TESEC Mtb Asd. To be noted: compound 0.1 mM. As for the experimental part: (§2)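 TESEC E. coli strains in which the native enzyme is deleted and replaced by arabinose-inducible Mtb Asd, DapB, CysH or TrpD, each grown in its selective medium. Strains were screened against the Prestwick library at 0.1 mM and 1% DMSO in 384-well format at low and high arabinose induction. Growth is read as OD600 after 10 h in triplicate.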

Assay [4] deals with E. coli TESEC Mtb DapB. To be noted: compound 0.1 mM. The method, then: as §2
In assay [5] the test system is E. coli TESEC Mtb Alr. To be noted: compound 0.1 mM. The method, then: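 TESEC Mtb Alr E. coli (ΔaraC ΔtolC ΔentC Δalr ΔdadX, arabinose-inducible Mtb Alr) or the Alr+ wild-type control strain, grown in defined M9-fructose medium without D-alanine in 96-well plates with Prestwick library compounds at 0.1 mM and 1% DMSO. Low Alr induction is 0.1 µM arabinose and high induction is 10 mM arabinose.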
This is another data set of the same source.

Where [6] appears, read: arabinose 1000 nM, raw OD600 reference: median of DMSO wells 0.294, cell-free background 0.041.
Where [7] appears, read: arabinose 10000 nM, raw OD600 reference: median of DMSO wells 0.264, cell-free background 0.041.
[8] abbreviates: arabinose 100000 nM, raw OD600 reference: median of DMSO wells 0.201, cell-free background 0.041.
The mark [9] stands for this setting: arabinose 1000000 nM, raw OD600 reference: median of DMSO wells 0.193, cell-free background 0.041.
The mark [10] stands for this setting: arabinose 10000000 nM, raw OD600 reference: median of DMSO wells 0.146, cell-free background 0.041.
Setting [11] is: arabinose induction (level): High, raw OD600 reference: median of DMSO wells 0.331, cell-free background 0.041.
Setting [12] is: arabinose induction (level): Low, raw OD600 reference: median of DMSO wells 0.417, cell-free background 0.041.
Setting [13] is: arabinose induction (level): High, raw OD600 reference: median of DMSO wells […], cell-free background 0.041.
Setting [14] is: arabinose induction (level): Low, raw OD600 reference: median of DMSO wells 0.227, cell-free background 0.041.
[15] abbreviates: arabinose 100 nM, raw OD600 reference: median of DMSO wells 0.413, cell-free background 0.052.
Where [16] appears, read: arabinose 10000000 nM, raw OD600 reference: median of DMSO wells […], cell-free background 0.052.

Where a name gives a salt, the structure may show the parent alone. ± gives the standard deviation of the averaged measurements.

Take `CC=C(C)C(=O)OC1C(OC(C)=O)C2(CO)C(O)CC3(C)C(=CCC4C5(C)CCC(OC6OC(C(=O)O)C(OC7OC(CO)C(O)C(O)C7O)C(O)C6OC6OC(CO)C(O)C(O)C6O)C(C)(CO)C5CCC43C)C2CC1(C)C` (stereo not drawn) [Beta-Escin]: the growth came out at 0.289 ± 0.0075 in assay [1]; 0.333 ± 0.0081 in assay [2] (setting [6]); 0.24 ± 0.0056 in assay [2] (setting [7]); 0.366 ± 0.011 in assay [2] (setting [8]); 0.151 ± 0.0075 in assay [2] (setting [9]); 0.226 ± 0.01 in assay [2] (setting [10]). Moreover, the growth in assay [3] (setting [11]) worked out at 0.271 ± 0.026; in assay [3] (setting [12]), 0.342 ± 0.048; in assay [4] (setting [13]), 0.329 ± 0.018; in assay [4] (setting [14]) it was 0.323 ± 0.0085; in assay [5] (setting [15]), 0.438 ± 0.018; in assay [5] (setting [16]) it was 0.392 ± 0.011.
`COc1ccccc1OCCNCC(O)COc1cccc2[nH]c3ccccc3c12` (stereo unspecified) [Carvedilol]: the growth in assay [1] was 0.0443 ± 0.0033; in assay [2] (setting [6]), 0.0415 ± 0.00062; in assay [2] (setting [7]), 0.046 ± 0.0023; in assay [2] (setting [8]) it was 0.0419 ± 0.00047; in assay [2] (setting [9]), 0.04137 ± 0.0004; in assay [2] (setting [10]), 0.0456 ± 0.0015. Further, the growth in assay [3] (setting [11]) amounted to 0.0533 ± 0.004; in assay [3] (setting [12]), 0.0496 ± 0.0017; in assay [4] (setting [13]), 0.0942 ± 0.026; in assay [4] (setting [14]) it was 0.06 ± 0.004; in assay [5] (setting [15]) it was 0.4106 ± 0.0016; in assay [5] (setting [16]) it was 0.0825 ± 0.025.
In the case of `Cc1cnc(NC(=O)C2=C(O)c3ccccc3S(=O)(=O)N2C)s1` [Meloxicam], the growth in assay [1] was determined as 0.148 ± 0.0039; in assay [2] (setting [6]), 0.186 ± 0.0048; in assay [2] (setting [7]) it was 0.238 ± 0.012; in assay [2] (setting [8]), 0.208 ± 0.039; in assay [2] (setting [9]) it was 0.117 ± 0.0022; in assay [2] (setting [10]), 0.149 ± 0.0054. In addition, the growth in assay [3] (setting [11]) was 0.245 ± 0.035; in assay [3] (setting [12]), 0.296 ± 0.1; in assay [4] (setting [13]) it was 0.201 ± 0.021; in assay [4] (setting [14]), 0.195 ± 0.0074; in assay [5] (setting [15]), 0.33 ± 0.04; in assay [5] (setting [16]), 0.221 ± 0.016.
For `CC(=O)CCCCn1c(=O)c2c(ncn2C)n(C)c1=O` [Pentoxifylline], the growth in assay [1] came out at 0.2306 ± 0.0011; in assay [2] (setting [6]), 0.276 ± 0.0075; in assay [2] (setting [7]), 0.2728 ± 0.0025; in assay [2] (setting [8]) it was 0.203 ± 0.013; in assay [2] (setting [9]), 0.187 ± 0.0042; in assay [2] (setting [10]), 0.134 ± 0.0031. Further, the growth in assay [3] (setting [11]) stood at 0.297 ± 0.079; in assay [3] (setting [12]), 0.387 ± 0.029; in assay [4] (setting [13]) it was 0.2 ± 0.024; in assay [4] (setting [14]), 0.207 ± 0.019; in assay [5] (setting [15]), 0.431 ± 0.0088; in assay [5] (setting [16]) it was 0.363 ± 0.006.
Consider `CO/N=C(\C(=O)N[C@@H]1C(=O)N2C(C(=O)O)=C(COC(C)=O)CS[C@H]12)c1csc(N)n1` [Cefotaxime sodium salt], for which the growth in assay [1] worked out at 0.0395 ± 0.00046; in assay [2] (setting [6]) it was 0.0388 ± 0.0013; in assay [2] (setting [7]), 0.0398 ± 0.00026; in assay [2] (setting [8]), 0.0388 ± 0.0013; in assay [2] (setting [9]) it was 0.04017 ± 0.00038; in assay [2] (setting [10]), 0.04007 ± 0.0004. The growth in assay [3] (setting [11]) is 0.0625 ± 0.0074; in assay [3] (setting [12]) it was 0.0606 ± 0.002; in assay [4] (setting [13]), 0.0632 ± 0.014; in assay [4] (setting [14]) it was 0.0489 ± 0.0033; in assay [5] (setting [15]) it was 0.0466 ± 0.0015; in assay [5] (setting [16]), 0.0529 ± 0.0023.
Take `O=C1NCN(c2ccccc2)C12CCN(CCCC(c1ccc(F)cc1)c1ccc(F)cc1)CC2` [Fluspirilen]: the growth came to 0.0416 ± 0.0009 in assay [1]; 0.044 ± 0.0032 in assay [2] (setting [6]); 0.0402 ± 0.00092 in assay [2] (setting [7]); 0.0775 ± 0.0044 in assay [2] (setting [8]); 0.0438 ± 0.0018 in assay [2] (setting [9]); 0.0681 ± 0.0024 in assay [2] (setting [10]). Further, the growth in assay [3] (setting [11]) was found to be 0.0816 ± 0.034; in assay [3] (setting [12]), 0.0703 ± 0.0098; in assay [4] (setting [13]) it was 0.167 ± 0.014; in assay [4] (setting [14]), 0.19 ± 0.021; in assay [5] (setting [15]), 0.0516 ± 0.00059; in assay [5] (setting [16]), 0.0605 ± 0.008.
Consider `CC(C)(C)C(=O)OCOC(=O)[C@@H]1N2C(=O)[C@@H](/N=C/N3CCCCCC3)[C@H]2SC1(C)C` [Pivmecillinam hydrochloride], for which the growth in assay [1] is 0.184 ± 0.0062; in assay [2] (setting [6]), 0.249 ± 0.0036; in assay [2] (setting [7]), 0.282 ± 0.0063; in assay [2] (setting [8]), 0.326 ± 0.0058; in assay [2] (setting [9]) it was 0.191 ± 0.016; in assay [2] (setting [10]), 0.191 ± 0.021. The growth in assay [3] (setting [11]) stood at 0.323 ± 0.028; in assay [3] (setting [12]) it was 0.363 ± 0.022; in assay [4] (setting [13]) it was 0.218 ± 0.022; in assay [4] (setting [14]), 0.222 ± 0.024; in assay [5] (setting [15]), 0.4196 ± 0.0028; in assay [5] (setting [16]) it was 0.344 ± 0.012.
Regarding `O=C(O)CCCC[C@@H]1SC[C@@H]2NC(=O)N[C@@H]21` [Biotin], the growth in assay [1] came to 0.257 ± 0.0089; in assay [2] (setting [6]) it was 0.309 ± 0.0092; in assay [2] (setting [7]), 0.265 ± 0.016; in assay [2] (setting [8]), 0.217 ± 0.028; in assay [2] (setting [9]), 0.206 ± 0.018; in assay [2] (setting [10]), 0.145 ± 0.0046. Moreover, the growth came to 0.347 ± 0.05 in assay [3] (setting [11]); 0.418 ± 0.045 in assay [3] (setting [12]); 0.18 ± 0.0081 in assay [4] (setting [13]); 0.208 ± 0.022 in assay [4] (setting [14]); 0.408 ± 0.0076 in assay [5] (setting [15]); 0.354 ± 0.014 in assay [5] (setting [16]).
